Screens as filed in PubChem BioAssay.
Giardia FBPA inh-1: qHTS Assay for Inhibitors of Fructose-1,6-bisphosphate Aldolase from Giardia Lamblia; purified Giardia FBPA; AID 2451, 2010; A8B2U2; hit rate 0.71% among 290,000; Potency, µM (highest dose often 59.6 µM), inactives show at the top dose activity, negative = inhibition, actives largely listed as inhibitors; further: potency means the concentration at half of the fitted maximal effect; on the % scale 0 is the no-effect control and ±100 the full control effect; nearly all actives have a fitted effect of over 55% in size
Target sequence (A8B2U2 whole entry, looked up): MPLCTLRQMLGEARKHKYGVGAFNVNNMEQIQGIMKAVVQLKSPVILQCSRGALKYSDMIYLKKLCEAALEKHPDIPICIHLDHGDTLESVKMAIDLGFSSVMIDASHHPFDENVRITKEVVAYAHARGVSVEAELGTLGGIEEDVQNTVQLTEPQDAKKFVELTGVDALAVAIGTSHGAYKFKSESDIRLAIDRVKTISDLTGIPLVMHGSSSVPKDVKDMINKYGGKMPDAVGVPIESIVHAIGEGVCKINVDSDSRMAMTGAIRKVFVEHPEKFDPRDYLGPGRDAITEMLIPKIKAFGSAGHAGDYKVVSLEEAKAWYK
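40 nM FBPA preincubated 10 min at RT with compound (up to 57.5 uM final), then substrate plus GAPDH/TPI/NAD/arsenate coupling and diaphorase/resazurin added. Fluorescence read after 20 min at RT, 525/598 nm.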
RE007 growth inh: qHTS Assay for Inhibitors of the HIV-1 protein Vpr; S. pombe RE007 Vpr strain, BacTiter-Glo ATP luminescence, 24 h; Potency, µM (series often up to 92.2 µM), without a hit: at the top dose activity change, negative = less growth, usual class: inhibitors; hit rate 0.21% among 360,000; AID 651644, 2012; active means well fitted falling curve with a large enough effect; inconclusive means small, poorly fitted or top-dose-only effect; inactive means no such curve, though single readings can be large or run the other way; further: potency means the concentration at half of the fitted maximal effect; on the % scale 0 is the no-effect control and ±100 the full control effect; nearly all actives have a fitted effect of over 50% in size
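Fission yeast RE007 carrying one integrated HIV-1 vpr copy, seeded at OD 0.01 in PMG+AL medium with 23 nL pinned compound. Grown 24 h at 30 degrees; viability read by BacTiter-Glo luminescence after 5 min.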
LmPK inhibitor: qHTS Assay for Inhibitors of Leishmania Mexicana Pyruvate Kinase (LmPK) | purified LmPK, Kinase-Glo ATP luminescence, 1 h | Potency, µM (titrated, usually from 57.5 µM), for inactives: top-dose activity change, negative = inhibition, usual class: inhibitors | hit rate 0.37% among 290,000 | AID 1721, 2009; further: potency means the concentration at half of the fitted maximal effect; on the % scale 0 is the no-effect control and ±100 the full control effect
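In 50 mM imidazole pH 7.2 with 7 mM MgCl2, LmPK (0.1 nM) turned over PEP (0.5 mM) and ADP (0.1 mM) for 1 h at room temperature. Luciferase read-out of ATP.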
Cycloheximide cs: Cycloheximide Counterscreen for Small Molecule Inhibitors of Shiga Toxin | max response, % | cell reporter, cycloheximide protein synthesis inhibition counterscreen | hit rate 12% among 300,000; in the data active means max response mostly above about 13%, no sharp cut-off; inactive means mostly below about 14%; further: read at 38.3 µM for the half of the compounds with a filed dose; 0% is about no effect
Shiga toxin inh: A qHTS for Small Molecule Inhibitors of Shiga Toxin; Vero cells, Shiga toxin protein synthesis inhibition reporter; inhibition, % at 38.7 µM; hit rate 9.2% among 290,000; AID 2315, 2010; in the data active means inhibition mostly above about 28%, no sharp cut-off; inactive means mostly below about 43%; further: 0% is about no effect
TbPYK inhibitor: qHTS of Trypanosoma Brucei Inhibitors; pyruvate kinase (Trypanosoma brucei), Q57TT1; TbPYK enzyme, Kinase-Glo Plus ATP luminescence, 45 min; Potency, µM (series often up to 76.8 µM), for the others: at the top dose activity, negative = inhibition, usual class: inhibitors; hit rate 0.12% among 410,000; AID 624173, 2012; further: potency means the concentration at half of the fitted maximal effect; on the % scale 0 is the no-effect control and ±100 the full control effect; nearly all actives have a fitted effect of over 50% in size
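Luminescence from Kinase-Glo Plus, added after a 45-minute room-temperature reaction, served as the end-point read-out. The enzyme and substrate were preincubated with compound before ADP (130 uM final) initiated turnover. Concentration-effect curves came from normalized qHTS data.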
Giardia growth: qHTS Assay for Inhibitors of Fructose-1,6-bisphosphate Aldolase from Giardia Lamblia: Giardia lamblia growth inhibition | Potency, µM (highest dose often 57.5 µM), for inactives: at the highest dose activity change, negative = inhibition, hits mostly inhibitors | shares compounds with Giardia FBPA inh-1 | hit rate 5% among 1,500 | AID 2785, 2010 | Giardia lamblia trophozoite growth inhibition;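 further: potency means the concentration at half of the fitted maximal effect; trophozoites exposed to compound for 48 h at 37 °C; on the % scale 0 is the no-effect control and ±100 the full control effect; nearly all actives have a fitted effect of over 70% in size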
Mammal cell tox: qHTS Assay for Inhibitors of Fructose-1,6-bisphosphate Aldolase from Giardia Lamblia: Mammalian cellular toxicity. Potency, µM (top dose mostly 57.5 µM), inactives show at the highest dose viability change, negative = toxicity, actives largely listed as inhibitors. mammalian cell viability counter-screen, qHTS. shares compounds with Giardia FBPA inh-1. hit rate 4% among 1,500;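 further: Chinese hamster ovary cells used as mammalian cytotoxicity surrogate; viability measured as cellular ATP by luminescence; potency means the concentration at half of the fitted maximal effect; compound exposure lasted 48 h before reading; on the % scale 0 is the no-effect control and ±100 the full control effect; nearly all actives have a fitted effect of over 60% in size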
Giardia FBPA inh-2: qHTS Assay for Inhibitors of Fructose-1,6-bisphosphate Aldolase from Giardia Lamblia: Primary screen confirmation; shares compounds with Giardia FBPA inh-1; Potency, µM (series often up to 57.5 µM), without a hit: at the highest dose activity change, negative = inhibition, hits mostly inhibitors; hit rate 5% among 1,500; purified Giardia aldolase enzyme activity, qHTS; further: potency means the concentration at half of the fitted maximal effect; on the % scale 0 is the no-effect control and ±100 the full control effect; nearly all actives have a fitted effect of over 45% in size
Rabbit aldolase: qHTS Assay for Inhibitors of Fructose-1,6-bisphosphate Aldolase from Giardia Lamblia: Rabbit FBPA Selectivity | shares compounds with Giardia FBPA inh-1 | Rabbit muscle FBPA enzyme inhibition, selectivity counter-screen | Potency, µM (doses to about 57.5 µM), for the others: at the top dose activity, negative = inhibition, actives largely listed as inhibitors | hit rate 4% among 1,500; further: potency means the concentration at half of the fitted maximal effect; on the % scale 0 is the no-effect control and ±100 the full control effect; nearly all actives have a fitted effect of over 60% in size
GAPDH coupling: qHTS Assay for Inhibitors of Fructose-1,6-bisphosphate Aldolase from Giardia Lamblia: Coupling assay counterscreen confirmation | Potency, µM (series often up to 57.5 µM), inactives show at the top dose activity change, negative = inhibition, usual class: inhibitors | shares compounds with Giardia FBPA inh-1 | GAPDH coupling enzyme counterscreen, biochemical, qHTS | AID 2795, 2010 | hit rate 6% among 1,500; further: potency means the concentration at half of the fitted maximal effect; on the % scale 0 is the no-effect control and ±100 the full control effect; nearly all actives have a fitted effect of over 55% in size
Active calls of the source: *; ? = inconclusive; . = no result shown; [ ] = remark or other dose. Only a selection was taken, and hits are over-represented in it overall. Unless noted, the call rests on the fitted dose curve; in most records, active means well fitted curve in the direction sought with a large enough effect; inconclusive means small, poorly fitted or top-dose-only effect, or another doubt; inactive means no such curve, though single readings can be large; an effect the other way counts as inactive or inconclusive.

SMILES	Giardia FBPA inh-1	RE007 growth inh	LmPK inhibitor	Cycloheximide cs	Shiga toxin inh	TbPYK inhibitor	Giardia growth	Mammal cell tox	Giardia FBPA inh-2	Rabbit aldolase	GAPDH coupling
COc1ccc(CC(=O)Nc2nc(C)cs2)cc1OC	9%	-5%	0%	-1	-13	-1%	.	.	.	.	.
O=C(NNc1cccc(Cl)n1)C(F)(F)F	20µM*	-11%	10%	8	15	-1%	?	9%	-13%	-2%	1%
N/C(=N\OC(=O)c1cc(Br)ccc1Cl)c1cccnc1	0%	6%	-1%	9	23	4%	.	.	.	.	.
Cc1cc2cc(C(c3nnnn3CC3CCCO3)N3CCCc4ccccc43)c(=O)[nH]c2cc1C (stereo not given)	4µM*	-7%	-5%	12*	13	-1%	1%	-5%	-13%	-3%	-19%
Cc1cc(NCc2ccncc2)ccc1Br	22µM*	-8%	-3%	13	16	1%	26%	-6%	-5%	-6%	2%
O=C(O)c1cc(-c2ccc(/C=N/Nc3ccc([N+](=O)[O-])cn3)o2)ccc1Cl	?	34%	17%[11.5 µM]	8	-11	4%	.	.	.	.	.
NC1=C(O)C(=O)C(c2ccccc2)O1 (stereo not given)	16µM*	-3%	-8%	11	-4	-12%	6%[10.4 µM]	5%	-24%	-13%	-22%
O=C(c1ccc(Cl)c(Cl)c1)c1cnc(Nc2ccccc2)s1	5%	15%	0%	11	-4	-1%	.	.	.	.	.
COc1cccc(NC(=O)CN(C)CC(=O)Nc2ccc(C)cc2Cl)c1	14µM*	-7%	-1%	2	-5	18%	-27%	16%	-2%	5%	6%
Cc1nnc(SCC2=C(C(=O)O)N3C(=O)C(NC(=O)c4cc(F)c(F)cc4Cl)C3SC2)s1 (stereo not given)	20µM*	-3%	1%	14	23	8%	?	-3%	2%	11%	9%
COc1ccc(NC(=O)c2cccc(OC(=S)N3CCOCC3)c2)cc1	-7%	9%	-6%	6	21	-1%	.	.	.	.	.
C/C(CC(=O)Nc1c(Cl)cccc1C(F)(F)F)=N\NC(=O)c1cnccn1	.	12%	.	.	.	0%	.	.	.	.	.
O=C(CSc1nc2ccsc2c(=O)n1-c1ccc(Br)cc1)NCc1ccccc1	.	.	.	14	36	-1%	.	.	.	.	.
CC1=CC(=O)NP(=O)(Oc2ccc3ccccc3c2)N1 (stereo not given)	16µM*	-23%	-7%	-5	34	?	?	10%	-17%	7%	12%
CCc1ccc(C(=O)COC(=O)C(CCSC)NC(=O)C23CC4CC(CC(C4)C2)C3)cc1 (stereo not given)	4%	-17%	2%	-3	-7	-2%	.	.	.	.	.
